High-throughput results: PubChem, several laboratories
Hits are enriched below; roughly 12% of the tested compounds scored in any of these assays.
m-calpain inh: calpain II (pig) inhibition | purified calpain II, fluorogenic peptide substrate, 30 min | inhibition, % at 16 µM | hit rate 0.37% among 220,000 | AID 1236;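 active = inhibition above about 50%, limit read from the data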
L major viab: Leishmania major promastigote growth inhibition. Leishmania major promastigotes, resazurin fluorescence viability. hit rate 9% among 200,000. inhibition, % at 10 µM. AID 1063; in the data active = inhibition above about 50%;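 also: promastigotes grown with compound for 44 hours at 28 °C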
ROMK mod: modulators of human ROMK potassium channel; B-score at 10 µM; P48048; Tet-inducible ROMK, thallium flux fluorescence; actives lie on both sides; AID 1918; hit rate 2% among 130,000;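 active = signal ratio slope over the read window, or its plate-corrected B-score, at least 3 SD from the plate mean, either direction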;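 also: B-score of the F/F0 ratio slope over 7 to 12 s after thallium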
Target sequence (P48048 whole entry, looked up): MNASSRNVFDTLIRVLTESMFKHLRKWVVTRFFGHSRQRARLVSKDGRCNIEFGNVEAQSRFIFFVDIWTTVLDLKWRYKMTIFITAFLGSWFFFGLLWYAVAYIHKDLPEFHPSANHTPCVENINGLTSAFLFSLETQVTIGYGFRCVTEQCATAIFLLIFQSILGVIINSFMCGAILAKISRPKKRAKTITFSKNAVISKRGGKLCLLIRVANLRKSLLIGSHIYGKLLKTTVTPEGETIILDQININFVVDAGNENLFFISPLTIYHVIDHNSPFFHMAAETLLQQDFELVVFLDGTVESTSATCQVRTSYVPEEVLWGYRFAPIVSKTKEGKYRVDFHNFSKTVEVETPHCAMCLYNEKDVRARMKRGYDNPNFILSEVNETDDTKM
KCC2 mod: modulators of human KCC2 chloride dependent transport; Q9H2X9; KCC2 cells, thallium flux FluoZin-2 fluorescence; B-score of Tl+ flux slope (higher = more flux/activation; lower = inhibition) at 10 µM; hit rate 2.2% among 190,000; AID 1456;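 active = thallium flux slope and its plate-corrected score both differing from the plate sample mean at a set confidence after two filtering rounds, in either direction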;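 also: slope of fluorescence scaled to starting intensity during 10 to 20 s after thallium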
WT yeast gro inh: growth inhibition of WT yeast, mitochondrial fusion screen; mitochondrial fusion phenotypic screen, WT strain; hit rate 2.1% among 190,000; inhibition, % at 10 µM; in the data active = inhibition above about 58%; tested in S. cerevisiae
Numbers without * were called inactive.

Results for Cc1cc(C)c(S(=O)(=O)Nc2ccc(-c3cn4ccccc4n3)cc2)c(C)c1 ?
m-calpain inh: -171; L major viab: 61*; KCC2 mod: -0.81; WT yeast gro inh: 22

What do the screens show for `CCOc1cc(CNc2ncc(-c3ccc(OC)cc3)n2C)ccc1O`?
m-calpain inh: -17; L major viab: 65*; WT yeast gro inh: -2

Results for CC(C)(C)NC(=O)CSc1ncnc2c1nnn2Cc1ccccc1Cl ?
m-calpain inh: 3; L major viab: 57*; ROMK mod: -1.5; WT yeast gro inh: -42

What do the screens show for `Cc1cc(NC(=O)CN2CCN(C/C=C/c3ccccc3)CC2)c([N+](=O)[O-])cc1C`?
m-calpain inh: -90; L major viab: 85*; ROMK mod: -0.37; KCC2 mod: 0.67; WT yeast gro inh: 9

How did CCOc1ccc(Oc2cc(N)cc([N+](=O)[O-])c2)cc1 do in these assays?
m-calpain inh: 25; L major viab: -11; ROMK mod: -0.085; KCC2 mod: 1.5; WT yeast gro inh: -10

Results for Cc1ccc(NC(=O)Cn2cnc3sc(C(=O)NCCN(C)C)c(C)c3c2=O)cc1Cl ?
m-calpain inh: -12; L major viab: 76*; KCC2 mod: -0.22; WT yeast gro inh: -7

What do the screens show for `CC(=O)Nc1ccc(Nc2cc(C(C)C)nc3c(-c4ccccc4)c(C)nn23)cc1`?
m-calpain inh: -22; ROMK mod: 0.0044; KCC2 mod: -0.7

How did CCOC(=O)C1(CCOc2ccccc2)CCN(Cc2ccncc2)CC1 do in these assays?
m-calpain inh: -32; L major viab: 86*; KCC2 mod: 0.24; WT yeast gro inh: -1

What do the screens show for `COc1ccc(CCNC(=O)c2cc(-c3ccncc3)nc3c(Cl)cccc23)cc1OC`?
m-calpain inh: -22; L major viab: 51*; ROMK mod: 0.54; KCC2 mod: -0.83; WT yeast gro inh: 1

How did CCc1ccc2ncc(S(=O)(=O)c3ccc(C)c(C)c3)c(N3CCCC3)c2c1 do in these assays?
m-calpain inh: 30; L major viab: 30; KCC2 mod: 0.78; WT yeast gro inh: 72*

Results for COC(=O)C(C)NC(=O)C1CCCN1S(=O)(=O)c1cc(C)c(Cl)cc1C (stereo not drawn) ?
m-calpain inh: 17; L major viab: -6; KCC2 mod: -4.3*; WT yeast gro inh: 12

How did CCn1c(SCC(=O)Nc2ccccc2C)nc2nc3c(cc2c1=O)COC(C)(C)C3 do in these assays?
m-calpain inh: 11; KCC2 mod: 0.5

What do the screens show for `CCOC(=O)c1cc(=O)c2ccc(OCC(=O)Nc3ccccc3)cc2o1`?
m-calpain inh: 7; KCC2 mod: 0.59

What do the screens show for `COc1cccc(/C=C/C(=O)OCC(=O)Nc2cc(S(=O)(=O)N3CCOCC3)ccc2C)c1`?
m-calpain inh: -2; L major viab: -6; ROMK mod: -0.75; KCC2 mod: -0.51; WT yeast gro inh: 8

How did O=C(/C(=C/O)N=Nc1ccccc1)c1ccc(Cl)cc1 do in these assays?
m-calpain inh: -52; L major viab: 37; ROMK mod: 0.14; KCC2 mod: 0.35; WT yeast gro inh: 68*

What do the screens show for `Cc1ccc(NS(=O)(=O)c2cccc(C(=O)Nc3cc(C)on3)c2)cc1`?
m-calpain inh: -4; L major viab: 91*; ROMK mod: -1.5; KCC2 mod: -0.56; WT yeast gro inh: 10

How did CC1CCCCC1NC(=O)c1cn(C)c2ccc(S(=O)(=O)N3CCCC3)cc2c1=O (stereo not drawn) do in these assays?
m-calpain inh: -40; L major viab: 37; ROMK mod: -0.33; KCC2 mod: -0.73; WT yeast gro inh: 12

How did COc1ccc(Cc2noc(CN3CCC(c4ccncc4)CC3)n2)cc1OC do in these assays?
m-calpain inh: 10; L major viab: 12; ROMK mod: 0.16; KCC2 mod: -0.41; WT yeast gro inh: 4

Results for Cc1cc(O)c(/C=N/Nc2ccccc2)c(=O)o1 ?
m-calpain inh: -31; L major viab: 76*; WT yeast gro inh: 11

How did S=C(NCC1CCCO1)Nc1ccc(Cl)cc1Cl (stereo not drawn) do in these assays?
m-calpain inh: 4; L major viab: 23; ROMK mod: -0.27; KCC2 mod: 0.56; WT yeast gro inh: -1

What do the screens show for `CCCCCCc1cc2cc(C(=O)NC)c(=N)oc2cc1O`?
L major viab: 58*; KCC2 mod: 1.4; WT yeast gro inh: 23

How did O=C(OCC(=O)c1c[nH]c2ccccc12)c1cc2ccccc2cc1O do in these assays?
m-calpain inh: 30; L major viab: 62*; ROMK mod: 0.055; KCC2 mod: -0.36; WT yeast gro inh: -6

How did CNCCOc1ccc(Cl)c(Cl)c1 do in these assays?
m-calpain inh: -36; L major viab: -1; KCC2 mod: -0.49; WT yeast gro inh: -6

Results for CCOc1ccc(NC(=O)COC(=O)CCS(=O)(=O)c2ccc(C)cc2)cc1 ?
m-calpain inh: -6; L major viab: -4; ROMK mod: 0.22; KCC2 mod: -0.43; WT yeast gro inh: -3

What do the screens show for `CCCC(=O)C1=C(N2CCCC2)CC(C)(C)C(C(=O)OC)C1=O` (stereo not drawn)?
m-calpain inh: 27; KCC2 mod: 0.89

What do the screens show for `CCCn1c(=S)[nH]c2cc(C(=O)N3CCc4ccccc43)ccc2c1=O`?
m-calpain inh: 22; L major viab: 14; KCC2 mod: 0.39; WT yeast gro inh: 62

Results for Cc1ccc(C(=O)N/C(=C\c2ccccc2)C(=O)OCc2ccccc2)cc1 ?
m-calpain inh: 27; L major viab: 27; KCC2 mod: -1.8; WT yeast gro inh: 8

Results for CCCCOC(=O)c1ccc(NC(=S)NC(=O)c2c(Cl)cnn2C)cc1 ?
m-calpain inh: -12; L major viab: -5; KCC2 mod: 28*; WT yeast gro inh: 9

What do the screens show for `Brc1ccc(OCc2ccccc2)c(CNCC2CCCO2)c1` (stereo not drawn)?
m-calpain inh: -16; L major viab: 39; ROMK mod: -0.26; KCC2 mod: 0.025; WT yeast gro inh: 17

Results for CC(/C=N/Nc1nc(N2CCCCC2)nc(N2CCCCC2)n1)=C\c1ccccc1 ?
m-calpain inh: 8; L major viab: 19; ROMK mod: 0.012; KCC2 mod: -0.4; WT yeast gro inh: 11

What do the screens show for `COc1ccc2nc(SCC(=O)Nc3ccc(S(=O)(=O)N4CCCC4)cc3)c(C#N)cc2c1`?
m-calpain inh: -151; L major viab: 90*; KCC2 mod: -0.15; WT yeast gro inh: -4

Results for Cc1ccc(OCC(O)CN2CCN(c3ccccn3)CC2)c(C)c1 (stereo not drawn) ?
m-calpain inh: 6; L major viab: -4; KCC2 mod: -0.78; WT yeast gro inh: -1

How did CCc1cccc(N=c2c([N+](=O)[O-])nn(-c3ccc(Cl)cc3)n2O)c1 do in these assays?
m-calpain inh: 33; L major viab: 37; ROMK mod: -0.56; KCC2 mod: 0.1; WT yeast gro inh: 19

Results for OCCN1CCN(C(=S)c2ccc(Cl)c(Cl)c2)CC1 ?
m-calpain inh: -11; L major viab: 85*; KCC2 mod: 0.43; WT yeast gro inh: -16
